An excerpt weighted towards active compounds, which were near 3.9% of everything screened.
HGIII-sPLA2 inh – Inhibits HGIII-sPLA2 liposome hydrolysis, primary screen. Q9NZ20. QFRET BODIPY PC-A2 liposome hydrolysis, fluorescence. inhibition, % at 12.2 µM. 370,000 compounds, 0.56% hits;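 active means inhibition above mean plus 3 SD of compounds lying within the high and low control bounds, cut at about 19% in these data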;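 further: 0% = median of test compound wells and 100% = no enzyme DMSO wells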
PLC-beta3 inh – PLC-beta3 (human) inhibition, primary screen | Q01970 | Purified PLC-beta3, fluorogenic substrate, fluorescence | inhibition, % at 12.2 µM | 370,000 compounds, 0.18% hits; in the data active means inhibition above about 11%;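 further: 0% = median of compound wells on plate and 100% = full blocker control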
HIF activator – HIF pathway transcriptional activation; U2OS HRE-luciferase reporter, luminescence; normalized: DMSO 0%, desferrioxamine 100%; 300,000 compounds, 0.32% hits; activation, % at 7.5 µM (by protocol);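 active means mean activation of at least 10% of the iron chelator positive control signal, with at least half of replicates also reaching 10%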
PLC-gamma1 inh – blocks human PLC-gamma1 enzyme activity; purified PLC-gamma1, fluorogenic substrate, fluorescence; P19174; inhibition, % at 12.2 µM; 370,000 compounds, 0.84% hits; AID 720700; in the data active means inhibition above about 9.5%
Target sequence (P19174 whole entry, looked up): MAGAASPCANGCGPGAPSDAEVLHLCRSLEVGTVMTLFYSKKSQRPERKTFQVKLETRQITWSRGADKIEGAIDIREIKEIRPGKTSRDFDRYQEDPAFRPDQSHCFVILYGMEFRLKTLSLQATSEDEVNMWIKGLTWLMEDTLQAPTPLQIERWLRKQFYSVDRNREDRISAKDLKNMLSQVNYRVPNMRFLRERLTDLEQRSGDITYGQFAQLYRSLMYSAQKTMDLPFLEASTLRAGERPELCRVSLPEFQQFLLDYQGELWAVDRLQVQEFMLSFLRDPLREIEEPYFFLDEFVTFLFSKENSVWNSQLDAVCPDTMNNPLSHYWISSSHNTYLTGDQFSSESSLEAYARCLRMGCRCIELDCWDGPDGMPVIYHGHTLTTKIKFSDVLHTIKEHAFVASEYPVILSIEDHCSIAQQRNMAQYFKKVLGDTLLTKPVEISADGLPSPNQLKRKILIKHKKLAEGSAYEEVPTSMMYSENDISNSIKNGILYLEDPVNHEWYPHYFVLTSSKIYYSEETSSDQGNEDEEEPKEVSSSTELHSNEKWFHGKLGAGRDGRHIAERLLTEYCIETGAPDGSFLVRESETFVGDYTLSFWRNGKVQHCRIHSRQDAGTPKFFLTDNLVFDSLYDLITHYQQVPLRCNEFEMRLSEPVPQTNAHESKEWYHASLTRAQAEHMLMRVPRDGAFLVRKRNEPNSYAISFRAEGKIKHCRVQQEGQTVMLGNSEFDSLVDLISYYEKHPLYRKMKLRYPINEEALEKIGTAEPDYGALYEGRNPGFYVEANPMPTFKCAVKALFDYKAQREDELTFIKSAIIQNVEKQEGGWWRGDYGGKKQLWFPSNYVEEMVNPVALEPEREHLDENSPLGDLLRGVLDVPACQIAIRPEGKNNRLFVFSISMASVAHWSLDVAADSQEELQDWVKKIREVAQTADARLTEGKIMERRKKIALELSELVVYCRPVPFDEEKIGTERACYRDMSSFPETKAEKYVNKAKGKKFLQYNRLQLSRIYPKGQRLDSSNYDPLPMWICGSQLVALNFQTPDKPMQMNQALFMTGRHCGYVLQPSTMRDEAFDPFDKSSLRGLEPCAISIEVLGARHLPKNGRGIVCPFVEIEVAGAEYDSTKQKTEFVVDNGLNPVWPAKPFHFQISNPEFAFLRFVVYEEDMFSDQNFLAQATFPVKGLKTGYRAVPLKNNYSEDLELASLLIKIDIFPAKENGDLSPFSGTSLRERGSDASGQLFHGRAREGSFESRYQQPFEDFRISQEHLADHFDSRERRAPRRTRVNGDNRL
CR mimetic SO – yeast age-related superoxide inhibition as caloric restriction mimetic | 330,000 compounds, 0.18% hits | S. cerevisiae aged cells, superoxide DHE fluorescence; active compounds read low | superoxide response (% of plate mean), % at 10 µM;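 active means superoxide response under a set limit, about three screen SD below normal, cut at about 65% in these data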;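 further: yeast aged for seven days with compound at 30 °C before DHE staining; 100% = average MFI of all compound-treated wells on the plate with controls excluded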
AHR act – human AHR activation; P35869; AHR-responsive luciferase reporter cells, luminescence; activation, % at 5 µM; 320,000 compounds, 2.5% hits; AID 2796; in the data active means activation above about 47%;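 further: 0% = vehicle wells and 100% = reference agonist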
An asterisk follows results filed as active; i = inactive; x = no result given.

SMILES | HGIII-sPLA2 inh | PLC-beta3 inh | HIF activator | PLC-gamma1 inh | CR mimetic SO | AHR act
CCC(O)c1cc2c(cc1NC(=O)c1ccc(C)cc1)OCCO2 (configuration not stated) | -0.8 | -2.2 | 1.6 | -4.3 | 108.5 | 62.7*
CCc1nnc(NC(=O)c2sc3nc4c(cc3c2N)CCCCCC4)s1 | -1.4 | i | -0.6 | i | 108.8 | 49.6*
Cc1sc2nc(CSc3nnnn3-c3ccc(Cl)cc3)[nH]c(=O)c2c1C | -5.9 | -21.1 | 0.1 | -24.1 | 91.8 | 50.8*
O=C(N/C(=C/c1ccc(F)cc1)C(=O)N1CCOCC1)c1ccco1 | 0.0 | 0.0 | x | 1.4 | x | x
c1ccc(C2Oc3ccccc3C3CC(c4cccs4)=NN32)cc1 (configuration not stated) | -29.3 | -29.1 | 1.6 | -23.4 | 108.7 | 47.7*
Cc1ccc(Nc2nc(N/N=C/c3c[nH]c4ccccc34)nc(N3CCOCC3)n2)cc1 | -13.1 | 3.1 | 0.7 | 3.9 | 105.5 | 51.4*
Cn1ncc(Cl)c1C(=O)Nc1cc(C(F)(F)F)ccc1F | 5.1 | -0.4 | -0.2 | 1.2 | 87.6 | 77.8*
COc1cc(C(=O)Nc2cc3c(cc2N2CCCCC2)n(C)c(=O)n3C)cc(OC)c1OC | -2.5 | -50.5 | -0.2 | -27.1 | 126.2 | 14.3
Cc1ccc2nc(SCC(=O)Nc3ccc(C)c([N+](=O)[O-])c3)[nH]c2c1 | -11.2 | 4.7 | -0.3 | 7.4 | 105.3 | 86.2*
COC(=O)C1CN(Cc2ccc(F)cc2)CCS(=O)(=O)N1Cc1cn(Cc2ccc(F)cc2)nn1 (configuration not stated) | -8.2 | -0.4 | x | -2.1 | x | x
Cc1sc2ncnc(N[C@@H](Cc3c[nH]c4ccccc34)C(=O)O)c2c1C | -47.8 | -11.4 | -0.1 | -7.4 | 107.8 | 48.0*
Cc1ccc(-c2nc(Nc3cccc(O)c3)c3ccccc3n2)cc1 | -42.7 | -172.1 | 1.6 | -122.5 | 100.6 | 31.3
COc1cc(C2=CCN(C(C)=O)CC2)ccc1OC(C)=O | 7.0 | 0.7 | -0.5 | -1.3 | 110.6 | 11.4
C[C@@H]1CN([C@@H](C)CN(C)C)C(=O)c2cc(NC(=O)Nc3ccccc3)ccc2O[C@@H](C)CCCCO[C@H]1CN(C)S(=O)(=O)c1ccc(F)cc1 | -32.7 | 7.9 | x | 2.0 | x | x
Cc1ccc([N+](=O)[O-])c(OCc2ncc(Cl)n2C)c1 | -2.2 | -5.0 | 1.4 | -0.2 | 103.2 | 55.5*
O=C(Nc1ccc(Cl)c(Cl)c1)Nc1nccs1 | -1.8 | -5.6 | 3.6 | -0.1 | 103.4 | 58.6*
O=C(CC1Nc2ccccc2NC1=O)c1ccccc1 (configuration not stated) | x | x | 0.1 | x | 97.9 | 77.9*
CSCCC(NS(=O)(=O)c1ccccc1)C(=O)OCc1cc(=O)oc2cc(O)ccc12 (configuration not stated) | -19.1 | i | -52.0 | i | 97.0 | 0.9
O=C(CCS(=O)(=O)c1cccs1)Nc1ccc(C(=O)NCc2cccs2)cc1 | -7.2 | -1.8 | -0.5 | 5.5 | 82.2 | 2.1
COCc1c(C(=O)OCC(=O)NCCc2ccc(S(N)(=O)=O)cc2)oc2ccccc12 | 4.4 | -3.1 | x | 1.7 | 64.8* | 1.4
CCCC(=O)NC(c1ccccc1OC)c1ccc2cccnc2c1O (configuration not stated) | x | x | 69.0* | x | 106.3 | 2.4
O=C(Nc1ccc(F)cc1)c1cc(-c2ccncc2)nc2c(Cl)cccc12 | -2.6 | -4.7 | -0.8 | -1.6 | 101.8 | 68.7*
Cn1c(NC(=O)c2ccccc2)nc(Cc2ccccc2)c1Cc1ccccc1 | -0.4 | -4.2 | x | 4.4 | x | x
CCN(CCCNC(=O)CCNC(=O)Cn1ccc2ccccc2c1=O)c1ccccc1 | 1.5 | 4.7 | 32.5* | 3.8 | x | x
C(=N\Nc1nc(-c2ccccc2)cs1)/c1ccncc1 | -6.6 | -21.4 | 1.3 | -15.5 | 91.9 | 60.5*
SMILES | HGIII-sPLA2 inh | PLC-beta3 inh | HIF activator | PLC-gamma1 inh | CR mimetic SO | AHR act
CCOC(=O)N1CCN(C2CC(=O)N(c3ccc(Cl)c(Cl)c3)C2=O)CC1 (configuration not stated) | -11.5 | -1.2 | x | 1.0 | 105.9 | 4.0
CN(C(=O)c1cccnc1)c1nnc(-c2cnccn2)s1 | 8.4 | -33.0 | 0.3 | -28.1 | 99.5 | 3.0
COc1cc2ccccc2cc1C(=O)NNC(=O)c1ccccc1O | 8.3 | -62.0 | 11.9* | -41.1 | 87.7 | 32.6
CN(Cc1ccccc1)C(=O)c1[nH]cnc1C(=O)Nc1ccc(Cl)cc1 | -24.4 | -3.0 | x | -0.4 | 118.8 | 65.6*
Fc1ccccc1/C=N/Nc1ncnc2ccccc12 | 7.0 | -53.0 | 3.3 | -36.5 | 99.1 | 30.7
Cc1ccc(Nc2ncnc(-n3cccc3)n2)cc1Cl | 1.5 | -2.0 | 3.2 | 1.8 | 95.2 | 57.9*
Oc1ccc(Nc2nc(-c3ccc4ccccc4c3)cs2)cc1 | 7.4 | -18.5 | 2.6 | -10.0 | 80.7 | 64.0*
Cc1ccc(NC(=S)NNc2ccc([N+](=O)[O-])cc2S(=O)(=O)Nc2ccccc2C(=O)O)cc1C | 0.0 | -5.8 | 0.6 | -1.2 | 99.6 | 3.2
COc1cc2c(cc1OC)/C(=C/C(=O)c1cccc([N+](=O)[O-])c1)NCC2 | -0.1 | -61.3 | -0.5 | -36.0 | 100.1 | 79.0*
COc1ccc(OC)c(C(=O)CSc2nnc(-c3cccs3)n2C)c1 | 4.7 | 1.5 | -0.2 | -0.6 | 97.0 | -1.2
O=c1c2cc3c(=O)n(-c4ccccc4O)c(=O)c3cc2c(=O)n1-c1ccccc1O | 7.4 | -9.1 | -0.6 | -0.9 | 101.6 | 8.9
Cc1cccc(C)c1NC(=O)CN(c1c(C)cccc1C)S(C)(=O)=O | -10.2 | 3.5 | x | -0.1 | x | x
COc1ccc(OC)c(C(=O)CSc2nnc(Cc3cccs3)n2CCc2ccccc2)c1 | -37.4 | -8.2 | -0.3 | -2.9 | 116.8 | 59.4*
CC1=C(O)C(=O)C(C2=C(O)C(=O)C(C)=C(O)C2=O)=C(O)C1=O | 3.7 | 3.5 | x | 47.3* | x | x
Cc1ccccc1NC(=O)c1ccc(Cl)c(NC(=O)c2ccncc2)c1 | -0.8 | 3.7 | -0.5 | 5.0 | 101.9 | 48.5*
COc1cc2cc(C(=O)Nc3ccccc3)c(N)nc2cc1OC | -1.3 | i | -0.7 | i | 102.2 | 48.4*
CC1(C(=O)NS(=O)(=O)c2cccc(F)c2)CCN1C(=O)c1cccc(F)c1 (configuration not stated) | -2.7 | 5.5 | x | 5.9 | x | x
CC(Oc1ccccc1)C(=O)Nc1cccc(-c2nc3ccccc3[nH]2)c1 (configuration not stated) | -31.1 | -13.1 | 0.3 | -14.2 | 91.2 | 41.0
Oc1c(C=Nc2cccc3cccnc23)sc2ccccc12 | 1.9 | -147.0 | -0.2 | -151.6 | 101.7 | 58.1*
O=C(Nc1ccccn1)C(=O)Nc1ccccn1 | -2.2 | 4.0 | 1.4 | 2.2 | 95.2 | 3.8
CN(C)c1ccc(/C=C/c2ccc3c4ccccc4ccc3[n+]2-c2ccccc2)cc1 | 43.8* | -54.4 | x | -32.8 | x | x
CC(C)NCC(O)COc1ccc2c(c1)CCC2 (configuration not stated) | -0.5 | -7.5 | -18.7 | -9.4 | 99.4 | -0.1
O=C1N(CC[C@@H](O)c2ccccc2)CCC12CCC(c1ccccc1)CC2 (some centres not stated) | 0.0 | 2.0 | x | 2.9 | x | x
COc1cc(NC(N)=S)c(OC)cc1Cl | 6.3 | -5.1 | -0.4 | 1.6 | 100.0 | -0.8
CC(C)CN(CC(C)C)C(=O)c1ccc2c(c1)NC(=O)C(C)(C)O2 | 6.8 | -0.6 | x | -4.0 | x | x
COc1cc(NC(=S)NN2CCOCC2)cc(OC)c1 | 6.8 | 7.3 | x | 3.9 | x | x

Assay outcomes deposited in PubChem by several laboratories.
